The nature of test [1]: cAMP Responsive Elements (CRE) small molecule antagonists, cell-based qHTS assay: qHTS cell viability counter screen (AID 2060913). Note: nearly all actives have a fitted effect of over 40% in size. The procedure, abridged:
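Viability of NKH477-stimulated (0.25 uM final) CRE-bla HEK293T cells is measured by CellTiter-Glo luminescence following 3 hrs compound exposure at 37 C.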
(qHTS replaces the single test concentration by a dilution series.)

Test [2] in a line: cAMP Responsive Elements (CRE) small molecule agonists, cell-based qHTS assay: qHTS cell viability counter screen (AID 2060914).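 Note: viability read after 3 h of compound exposure; nearly all actives have a fitted effect of over 50% in size.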 The procedure, abridged:
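Cytotoxicity counter screen multiplexed with the CRE-bla reporter assay in HEK 293T cells: 3 h compound exposure at 37 °C, followed by CellTiter-Glo luminescence measured in the same wells.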

Values joined by “and” are separate entries in the source; they are usually repeats but may differ in a detail not shown here. Equal values may be shown once. Inconclusive results are not listed. Unmarked numbers belong to inactive results. Active and inactive are the calls of the source. Calls come from the whole dose curve; as a rule, active = well fitted cell-killing curve with a large enough effect in the repeat runs; inconclusive = weak or mixed curves, or effect the other way; inactive = flat fitted curve, though single readings scatter.
% is set by controls: 0 for no effect and ±100 for the full control effect; potency is the fitted concentration of half-maximal effect.

`c1ccc2c(c1)[nH]c1cnccc12`: the Potency entry in test [1] and in test [2] was “inactive” in each case.

On to `CC1NCCOC1c1ccccc1` (stereo not given), for which the Potency entry in test [1] and in test [2] was “inactive” in each case.

As to `CCOC(=O)N(C)N=O`, the Potency entry in test [1] and in test [2] was “inactive” each time.

As for `CCCC[N+]1(C)[C@@H]2CC(OC(=O)[C@H](CO)c3ccccc3)C[C@H]1[C@@H]1O[C@@H]12` (stereo not given in full), the Potency result in test [1] and in test [2] was “inactive” in each case.

Regarding `Nc1ccc(Cl)cc1C(=O)c1ccccc1F`, the Potency entry in test [1] and in test [2] was “inactive” each time.

Turning to `FC(Cl)(Cl)C(F)(Cl)Cl`, the Potency result in test [1] and in test [2] was “inactive” each time.

As for `CC(C)CP(=S)(S)CC(C)C`, the Potency result in test [1] and in test [2] was “inactive” each time.

With `ClC1=C(Cl)[C@]2(Cl)[C@H]3[C@H]([C@@H]4C=C[C@H]3C4)[C@@]1(Cl)C2(Cl)Cl`, the Potency entry in test [1] and in test [2] was “inactive” in each case.

Turning to `CC(O)CN1CCN(CC(=O)[O-])CCN(CC(=O)[O-])CCN(CC(=O)[O-])CC1.[Gd+3]` (stereo not given), the Potency result in test [1] and in test [2] was “inactive” throughout.

`O=C(O)C1C(C(=O)O)C2(Cl)C(Cl)=C(Cl)C1(Cl)C2(Cl)Cl` (stereo not given): the Potency result in test [1] and in test [2] was “inactive” in each case.

As for `CCCC[N+]1(C)CCCCC1`, the Potency result in test [1] and in test [2] was “inactive” in each case.

As for `c1ccc(C2CO2)cc1` (stereo not given), the Potency entry in test [1] and in test [2] was “inactive” each time.

For the compound `CN1C(=O)COc2c(C(=O)NC3CN4CCC3CC4)cc(Cl)cc21` (stereo not given), the Potency result in test [1] and in test [2] was “inactive” throughout.

Consider `CNC(=O)O/N=C(\SC)C(=O)N(C)C`, for which the Potency entry in test [1] and in test [2] was “inactive” each time.

Consider `N#Cc1ccc(Cl)cc1`, for which the Potency entry in test [1] and in test [2] was “inactive” each time.

As to `NCCCNCCCN`, the Potency entry in test [1] and in test [2] was “inactive” in each case.

Turning to `CCCCCCC(=O)CCCCCC/C=C/C[C@@H](O)[C@H](O)[C@@](N)(CO)C(=O)O`, the viability change, negative = cytotoxic in test [1] is 2.93% [at 18.9 µM]. Further, the activity change, negative = cytotoxicity in test [2] is -1.02% [at 18.9 µM].

On to `CC1(C)CN=C(NN=C(/C=C/c2ccc(C(F)(F)F)cc2)/C=C/c2ccc(C(F)(F)F)cc2)NC1`, for which the Potency entry in test [1] and in test [2] was “inactive” throughout.

On to `CCCCCCCCCBr`, for which the Potency result in test [1] and in test [2] was “inactive” in each case.

With `CC1(C)CON(Cc2ccccc2Cl)C1=O`, the Potency result in test [1] and in test [2] was “inactive” throughout.

For the compound `C1CCC(NC2CCCCC2)CC1`, the Potency entry in test [1] and in test [2] was “inactive” each time.

Regarding `C=CCCl`, the Potency result in test [1] and in test [2] was “inactive” in each case.

As for `COC(=O)c1ccccc1S(=O)(=O)NC(=O)Nc1nc(C)cc(C)n1`, the Potency entry in test [1] and in test [2] was “inactive” in each case.

As to `CCC1(c2ccccc2)CCC(=O)NC1=O` (stereo not given), the Potency entry in test [1] and in test [2] was “inactive” each time.

With `CCN(N=O)C(N)=O`, the Potency entry in test [1] and in test [2] was “inactive” throughout.

In the case of `CC(O)CCO` (stereo not given), the Potency result in test [1] and in test [2] was “inactive” in each case.

For the compound `CCOC(=O)C(C)OC(=O)c1cc(Oc2ccc(C(F)(F)F)cc2Cl)ccc1[N+](=O)[O-]` (stereo not given), the Potency result in test [1] and in test [2] was “inactive” throughout.

On to `CCC(C)n1c(=O)[nH]c(C)c(Br)c1=O` (stereo not given), for which the Potency entry in test [1] and in test [2] was “inactive” in each case.

As for `O=C(O)c1cc[c]([Hg][Cl])cc1`, the Potency entry in test [1] and in test [2] was “inactive” in each case.

For the compound `CC(C(O)c1ccccc1)N(C)C/C=C/c1ccccc1` (stereo not given), the Potency entry in test [1] and in test [2] was “inactive” in each case.

With `Clc1ccccc1-c1ccccc1Cl`, the Potency result in test [1] and in test [2] was “inactive” each time.

`COc1ccc(Cc2nccc3cc(OC)c(OC)cc23)cc1OC`: the Potency result in test [1] and in test [2] was “inactive” throughout.

In the case of `CCn1cc[n+](C)c1C`, the Potency entry in test [1] and in test [2] was “inactive” throughout.

For the compound `OCC(Cl)CCl` (stereo not given), the Potency result in test [1] and in test [2] was “inactive” each time.

For `O=C(O)COc1ccc(Cl)cc1`, the Potency entry in test [1] and in test [2] was “inactive” each time.

`CCCCCCCCCCCCCCCC[n+]1ccccc1`: the Potency is 57 µM (active) and 54.5 µM (active) and 56.2 µM (active) in test [1]; 47.9 µM (active) [middle of 4 runs] in test [2].

Turning to `CN1C[C@H](C(=O)N[C@]2(C)O[C@@]3(O)[C@@H]4CCCN4C(=O)[C@H](Cc4ccccc4)N3C2=O)C=C2c3cccc4[nH]cc(c34)C[C@H]21`, the Potency result in test [1] and in test [2] was “inactive” in each case.

With `ClC(Cl)(Cl)Br`, the Potency entry in test [1] and in test [2] was “inactive” each time.

As to `OCCBr`, the Potency entry in test [1] and in test [2] was “inactive” each time.

For the compound `CCOC(=O)CBr`, the Potency result in test [1] and in test [2] was “inactive” throughout.

Turning to `[Cl][Hg][c]1ccccc1`, the Potency in test [1] was 19.3 µM (active); in test [2], 30.6 µM (active).

As to `CCSC(=O)N1CCCCCC1`, the Potency entry in test [1] and in test [2] was “inactive” throughout.

In the case of `O=C(Nc1ccccc1)c1ccccc1I`, the Potency entry in test [1] and in test [2] was “inactive” each time.

In the case of `CC(C)N1C(=O)c2ccccc2NS1(=O)=O`, the Potency entry in test [1] and in test [2] was “inactive” throughout.

For `CCCC1COC(Cn2cncn2)(c2ccc(Cl)cc2Cl)O1` (stereo not given), the Potency result in test [1] and in test [2] was “inactive” in each case.

On to `C=C(C)C(=O)OCC(CC)CCCC` (stereo not given), for which the Potency result in test [1] and in test [2] was “inactive” each time.

For `CC(C)NCC(O)c1ccc(N)c(C#N)c1` (stereo not given), the Potency entry in test [1] and in test [2] was “inactive” each time.

`CCOC(=O)CC(SP(=O)(OC)OC)C(=O)OCC` (stereo not given): the Potency result in test [1] and in test [2] was “inactive” throughout.

On to `COP(=S)(Oc1cc(Cl)c(Br)cc1Cl)c1ccccc1` (stereo not given), for which the Potency entry in test [1] and in test [2] was “inactive” each time.

For `O=NN1CCOCC1`, the Potency result in test [1] and in test [2] was “inactive” throughout.

On to `COCC(=O)N(c1c(C)cccc1C)[C@H](C)C(=O)OC`, for which the Potency result in test [1] and in test [2] was “inactive” each time.

Consider `CC[N+]1(CCOC(=O)C(O)(c2ccccc2)c2ccccc2)CCCCC1`, for which the Potency entry in test [1] and in test [2] was “inactive” throughout.

For `O=[N+]([O-])c1cccc2cccc([N+](=O)[O-])c12`, the Potency result in test [1] and in test [2] was “inactive” in each case.

As for `Oc1c(Cl)cccc1Cl`, the Potency result in test [1] and in test [2] was “inactive” throughout.

`COc1ccc(C(CN(C)C)C2(O)CCCCC2)cc1` (stereo not given): the Potency entry in test [1] and in test [2] was “inactive” in each case.

As to `C#CC(O)(C=CCl)CC` (stereo not given), the Potency result in test [1] and in test [2] was “inactive” in each case.

For `CCOP(=S)(OCC)SCSCC`, the Potency entry in test [1] and in test [2] was “inactive” throughout.

As to `O=C1C[C@@H]2OCC=C3CN4CC[C@]56c7ccccc7N1[C@H]5[C@H]2[C@H]3C[C@H]46`, the Potency result in test [1] and in test [2] was “inactive” in each case.

With `COc1ccc(/C(=C/C(=O)N2CCOCC2)c2ccc(Cl)cc2)cc1OC`, the Potency entry in test [1] and in test [2] was “inactive” throughout.

`CCOC(=O)C1(c2ccccc2)CCN(CCC(C#N)(c2ccccc2)c2ccccc2)CC1`: the Potency entry in test [1] and in test [2] was “inactive” throughout.

Source of the values: PubChem BioAssay (Tox21).
